# Records with an inconclusive call do not appear. Unmarked numbers belong to inactive results. Activity calls are given as the source filed them.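 How the source made its calls: active means inhibitors giving a complete concentration-response curve with high efficacy; inconclusive means inhibitors giving only a partial curve with partial efficacy; inactive means the rest.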
# Biological target: Lysosomal acid glucosylceramidase (Homo sapiens) (UniProt P04062)
# Test: Confirmation Concentration-Response Assay for Glucocerebrosidase Inhibitors
# Conditions: purified GBA, resorufin glucoside fluorescence, 20 min; series mostly up to 63.5 µM; inhibition: at the top concentration
# Text: NCGC Assay Overview: NIH Molecular Libraries Screening Centers Network [MLSCN] NIH Chemical Genomics Center [NCGC] MLSCN Grant: XO1-MH078932-01 Beta-glucocerebrosidase catalyzes the hydrolysis of beta-glucocerebroside to glucose and ceramide. The inherited deficiency of beta-glucocerebrosidase results in Gaucher disease, which is characterized by a wide variety of symptoms including hepatosplenomegaly, anemia, thrombocytopenia, bony lesions and bone marrow infiltration with characteristic storage cells, known as Gaucher cells. There are also forms of the disorder affecting the central nervous system. Patients with the same genotypes can manifest with diverse clinical presentations and it is believed that improper folding and trafficking of beta-glucocerbrosidase may contribute to the phenotypes observed. Low molecular weight molecules, acting as chaperones, may potentially restore trafficking of misfolded beta-glucocerebrosidase from the endoplasmic reticulum to the lysosomes, thereby enhancing functional lysosomal beta-glucocerebrosidase activity. Using normal beta-glucocerebrosidase, an assay was developed to screen for small molecule inhibitors that could potentially act as molecular chaperones on the mutant forms [developed with NIH investigator Dr. Ellen Sidransky's laboratory]. A pro-fluorescent substrate was chosen for a screen against a small molecule library. The beta-glucocerebrosidase assay used Resorufin beta-D-Glucopyranoside (Marker Gene Technology Inc.), generating a red fluorescent product. The Km for the Resorufin beta-D-Glucopyranoside was determined to be 71.2 uM. The IC50 values of Conduritol B Epoxide, a known glucocerebrosidase inhibitor, was determined to be 87.5 uM. All compounds were screened in a titration series resulting in AC50s (e.g., IC50s or EC50s). To confirm activity from the original screen, samples were reacquired from MLSCN and also synthesized in-house, and re-screened against the original assay at a higher density of titration points.
# NCGC Assay Protocol Summary: Both enzyme and substrate were diluted in buffer composed of 50mM citric acid/KH2PO4, 10mM sodium taurocholate and 0.01% tween-20 at pH 5.9. The final concentration of the enzyme was 0.2 nM in both assays. The compound library was titrated in 7 to 15 concentrations for the primary screens with a final concentration ranging from 0.6 nM to 50 uM. This particular assay protocol was performed in 1536-well plate format as follows: Red fluorescence substrate assay: 2 uL enzyme 23 nL compound 1 uL substrate (final concentration of 30 uM) Incubate at room temperature (RT) for 20 minutes Read the plate in Viewlux plate reader (Ex=548(7) and Em=600(10)).
# Lysosomal acid glucosylceramidase (Homo sapiens), sequence (P04062 whole entry, looked up): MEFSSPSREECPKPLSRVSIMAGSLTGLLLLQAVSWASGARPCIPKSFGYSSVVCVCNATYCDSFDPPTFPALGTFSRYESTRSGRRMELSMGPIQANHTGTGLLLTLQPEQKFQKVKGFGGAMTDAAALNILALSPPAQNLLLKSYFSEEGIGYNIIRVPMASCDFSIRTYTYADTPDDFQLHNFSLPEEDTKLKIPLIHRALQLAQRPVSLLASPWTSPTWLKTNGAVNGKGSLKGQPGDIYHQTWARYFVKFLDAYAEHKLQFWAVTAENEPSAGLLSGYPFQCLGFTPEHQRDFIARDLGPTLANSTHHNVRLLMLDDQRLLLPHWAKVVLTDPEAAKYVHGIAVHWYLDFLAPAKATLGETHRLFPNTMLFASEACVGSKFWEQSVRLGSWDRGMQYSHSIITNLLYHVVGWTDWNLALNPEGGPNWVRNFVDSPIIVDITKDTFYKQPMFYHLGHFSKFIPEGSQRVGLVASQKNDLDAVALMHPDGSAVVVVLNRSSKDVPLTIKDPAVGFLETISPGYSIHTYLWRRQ
SMILES,Potency,inhibition [%]
Cc1cc(N2CCOCC2)nc2ccc(NC(=O)C3CCC(C)CC3)cc12 (stereo unspecified),66 nM (active),
CCN(CC)c1cc(C)c2cc(NC(=O)C3CCC(C)CC3)ccc2n1 (stereo unspecified),940 nM (active),
Cc1cc(N2CCOCC2)nc2ccc(NC(=O)C3CC3)cc12,193 nM (active),
Cc1cc(Nc2cccc(Cl)c2)nc2ccc(NC(=O)C3CCC(C)CC3)cc12 (stereo unspecified),,27
Cc1cc(N2CCN(c3ncccn3)CC2)nc2ccc(NC(=O)C3CCC(C)CC3)cc12 (stereo unspecified),1890 nM (active),
Cc1cc(N2CCCCC2)nc2ccc(NC(=O)C3CCC(C)CC3)cc12 (stereo unspecified),339 nM (active),
CC(C)(C)Oc1ccccc1Nc1nc(NCCO)nc(N2CCCC2)n1,21.5 nM (active),
O=C(Nc1nccs1)c1ccc(NS(=O)(=O)c2ccc(Cl)cc2)cc1,1250 nM (active),
Cc1ccc(S(=O)(=O)Nc2ccc(C(=O)Nc3cc(C)on3)cc2)cc1,90.7 nM (active),
CCCC1CCC(C(=O)Nc2ccc3nc(N4CCOCC4)cc(C)c3c2)CC1 (stereo unspecified),104 nM (active),
Cc1cc(N2CCC(C)CC2)nc2ccc(NC(=O)C3CCC(C)CC3)cc12 (stereo unspecified),164 nM (active),
